Data from PubChem BioAssay AID624297 (National Center for Advancing Translational Sciences (NCATS), 2012).
Screen size: about 340,000 compounds; about 6,200 (1.8%) were called active. Another 10% or so got no clear call; they are omitted. Calls come from the whole dose curve; as a rule, active = well fitted activation curve with a large enough effect; inconclusive = small, poorly fitted or top-dose-only effect; inactive = no such curve, though single readings can be large or run the other way. The entries come from a sample that favours actives as a whole.

Assay: A quantitative high throughput screen for small molecules that induce DNA re-replication in SW480 colon adenocarcinoma cells. For re-replication activation: % of control where 0% means no effect. Note: nearly all actives have a fitted effect of over 55% in size.
Conditions: Hoechst DNA content imaging, 48 h; series mostly up to 46.1 µM; re-replication activation: at the top concentration
Description: H Molecular Libraries Probe Production Network [MLPCN] NIH Chemical Genomics Center [NCGC] MLPCN Grant: Fast Track K99 CA136555 Assay Provider: Melvin DePamphilis, NICHD, NIH Assay Overview Eukaryotic cells normally restrict genome duplication to once per cell division. When this process is aberrant, DNA re-replication occurs when cells reinitiate DNA replication before the first round of replication is complete. DNA re-replication induces the DNA damage response, arrests cell proliferation, and triggers apoptosis. The cell cycle components cyclin A, Cdt-1, Cdc6 and geminin are critical regulators of this process and their misregulation results in DNA re-replication in normal and cancer cells. To identify compounds that induce re-replication in normal cells, an image-based assay was used to measure DNA content of nuclei, as detected by the fluorescent DNA binding dye, Hoechst. Cell nuclei were imaged by a fluorescence scanning plate imager and compounds that induce DNA re-replication were identified by the increase of nuclei with elevated fluorescence intensity
For screening, 250 cells in 5 uL/well were dispensed into black clear 1536-well plates (Aurora) using a solenoid-based dispenser. Following transfer of 23 nL compound or DMSO vehicle by a pin tool, the plates were incubated 48 hr at 37 C and 5% CO2. After addition of 1 uL/well Hoescht stain, the plates were incubated 40 min at 37 C, 5% CO2 and total intensity of fluorescent objects (nuclei) were enumerated by an Acumen Explorer Ex3 (TTP LabTech) fluorescence scanning plate imager (405 nm excitation, 500-530 nm emission). Keywords: NIH Roadmap, MLPCN, MLI, MLSMR, qHTS, NCGC, DNA replication, cancer
Potency is the fitted concentration of half-maximal effect.

SMILES | re-replication activation | Potency
O=C(OCC(=O)N1CCN(c2ccccc2)CC1)c1ccc([N+](=O)[O-])s1 | 11.2% (inactive) | –
CN(C)C(=O)CCc1ccc2c3c([nH]c2c1)[C@]1(CCC2CCCC2)[C@@H](C(=O)N2CCOCC2)C[C@H](CC(=O)NCc2ccco2)C(=O)N1CC3 | 19.7% [at 9.22 µM] (inactive) | –
CN(C)S(=O)(=O)c1cccc(NC(=S)NCc2ccc3c(c2)OCO3)c1 | 3.36% (inactive) | –
Nc1ccc2nc3c(=O)[nH]c(=S)[nH]c3nc2c1 | – | 4.61 µM (active)
CCCCCCCCNS(=O)(=O)CCNC1CCCCC1 | -37.2% (inactive) | –
Cc1ccc(C(=O)NCC(=O)NC2CC2)cc1 | 6.41% (inactive) | –
O=C(CC(O)(C(F)(F)F)C(F)(F)F)Nc1ccc(Cl)c(Cl)c1 | – | 14.6 µM (active)
CN(C(=O)c1cccc(NC(=O)Cc2ccc(NC(=O)C3CCCN(C(=O)C4CC4)C3)cc2)c1)C1CC1 (configuration not stated) | -35.3% (inactive) | –
O=C(NCCN1CCOCC1)c1cc(-c2cccs2)nc2ccccc12 | -5.04% (inactive) | –
COc1ccc(-c2nnc(-c3ccc4ccccc4c3)o2)cc1 | -7.64% (inactive) | –
COc1ccccc1C(=O)COC(=O)COc1ccc(C#N)cc1 | -5.36% (inactive) | –
CC1C(C)N(C(=O)CCl)c2ccccc2N1C(=O)CCl (configuration not stated) | – | 5.17 µM (active)
CC[C@]12c3[nH]c4cc(CCC(=O)N(C)C)ccc4c3CCN1C(=O)[C@@H](CC(=O)NCCCN(C)C)C[C@@H]2C(=O)N1CCN(C(=O)c2ccco2)CC1 | 20.5% (inactive) | –
O=C(Nc1ccccn1)C1CCN(S(=O)(=O)c2ccccc2)CC1 | -5.61% (inactive) | –
COc1cc(C(=O)OCc2cc(=O)n3ccsc3n2)ccc1OC(C)C | -0.423% (inactive) | –
COc1ccc(OCCNC(=O)c2cc(C3CC3)nc3c2cnn3C(C)C)cc1 | -6.37% (inactive) | –
Cc1ccc(S(=O)(=O)Nc2nc(C)cc(N/N=C/c3ccc(O)cc3)n2)cc1 | -6.5% (inactive) | –
Oc1ccc(-c2nc3ccccc3nc2-c2ccc(O)cc2O)c(O)c1 | -1.54% (inactive) | –
COc1ccccc1N(CC(=O)Nc1ccc(C)cc1Cl)S(=O)(=O)c1cccs1 | 0.978% (inactive) | –
CC(=O)c1ccc(Oc2cc(C)nc(-n3nc(C)cc3C)n2)cc1 | – | 1.84 µM (active)
COc1cc2c(cc1OC)C1C(=O)c3cc(OS(C)(=O)=O)c(OC)cc3C1N(C)C2=O (configuration not stated) | – | 7.31 µM (active)
COc1ccc(OCc2cn3c(C)cc(C)nc3n2)cc1 | -0.0448% (inactive) | –
Cc1ccc(S(=O)(=O)c2cc3c(=O)n4cccc(C)c4nc3n(CCc3ccccc3)c2=N)cc1C | 0.0757% (inactive) | –
Fc1ccc(N2N=C(c3cccs3)CC2c2ccco2)c(F)c1 (configuration not stated) | – | 23.1 µM (active)

SMILES | re-replication activation | Potency
COc1ccc(-c2nnc(SC(C)C(=O)NC3CC3)o2)cc1 (configuration not stated) | -3.49% (inactive) | –
CCOc1ccc2nc(NCCNS(=O)(=O)c3ccccc3)c(C#N)cc2c1 | – | 18.4 µM (active)
COc1ccccc1N1N=C(c2cccs2)CC1c1ccccc1 (configuration not stated) | – | 2.59 µM (active)
CN(C)C(=O)CCc1ccc2c3c([nH]c2c1)[C@]1(CCc2ccccc2)[C@@H](C(=O)N2CCCCC2)C[C@H](CC(=O)NCCC2=CCCCC2)C(=O)N1CC3 | -0.29% (inactive) | –
Cc1ccc(S(=O)(=O)NCC(=O)NNC(=O)c2ccc(Br)cc2)cc1C | -3.8% (inactive) | –
CC(=O)N(O)CCCCCNC(=O)CCC(=O)N(O)CCCCCNC(=O)CCC(=O)N(O)CCCCCNC(=O)CCC(=O)O | -1.74% (inactive) | –
O=C(COC(=O)CSc1ccccc1)Nc1ccc(F)cc1F | -8.3% (inactive) | –
O=C(NN=Cc1ccccc1)c1ccccc1 | -1.63% (inactive) | –
NC(=O)c1ccc(NC(=O)COC(=O)c2c3c(nc4ccccc24)/C(=C\c2ccc4c(c2)OCO4)CCC3)cc1 | – | 7.31 µM (active)
Cc1ccc(S(=O)(=O)N2CCCCC2)cc1C(=O)N(C)CC(=O)Nc1cccc(F)c1 | 3.47% (inactive) | –
CN1CCN(C(=O)c2ccc(-c3ccc(Br)cc3)o2)CC1 | 2.36% (inactive) | –
CC(C)Cc1nnc(N)s1 | -5.57% (inactive) | –
N#CC(Cc1cc2ccccc2n1S(=O)(=O)c1ccccc1)OCc1ccccc1 (configuration not stated) | 15.5% (inactive) | –
O=C1NC(=O)C(CCc2ccccc2)(c2ccccc2)N1 (configuration not stated) | 2.24% (inactive) | –
O=C(c1cccnc1)N(Cc1ccccc1)C(=O)c1cccnc1 | -7.61% (inactive) | –
COc1ccc(NS(=O)(=O)c2cc(NC(=O)c3ccc(S(=O)(=O)N(C)C)cc3)ccc2N2CCOCC2)cc1 | 4.03% (inactive) | –
NS(=O)(=O)c1ccc(CCNC(=O)c2ccc(Cl)c(S(=O)(=O)N3CCCCCC3)c2)cc1 | 0.904% (inactive) | –
CCOc1cccc(/C=N/NC(=S)NCCN2CCOCC2)c1O | – | 1.46 µM (active)
COc1cccc(C2CC(c3cccs3)=NN2C(=O)CSC2=NCCS2)c1OC (configuration not stated) | 20% (inactive) | –
CN(C(=O)COC(=O)Cc1ccccc1[N+](=O)[O-])C1CCS(=O)(=O)C1 (configuration not stated) | 0.116% (inactive) | –
COc1ccc(CC(=O)N/N=C/c2cc([N+](=O)[O-])cc(Br)c2O)cc1 | -1.1% (inactive) | –
CCc1nnc(NC(=O)c2sc3nc(C)cc(COC)c3c2N)s1 | – | inactive
Cc1cccc(NC(=O)C2CCN(S(=O)(=O)c3cccc4cccnc34)CC2)c1 | 2.9% (inactive) | –
